This is part of a sample that, as a whole, favours compounds with a hit. Of some 83,000 tested, about 20% had one in any assay.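 Single-concentration screen, 48 h exposure, 96-well plates. Endpoint: percent growth. Below 10 = active.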
Key:
Assay in all cases: NCI-60 one-dose screen, 48 h (100 = growth as untreated, 0 = no growth, -100 = all killed)
Conditions in all cases: 10 µM unless noted
NCI-H23 lung = system: NCI-H23 lung
NCI-H226 lung = system: NCI-H226 lung
NCI-H322M lung = system: NCI-H322M lung
HOP-62 NSCLC = system: HOP-62 NSCLC
NCI-H460 lung = system: NCI-H460 lung
HOP-92 NSCLC = system: HOP-92 NSCLC
NCI-H522 lung = system: NCI-H522 lung
A549/ATCC NSCLC = system: A549/ATCC NSCLC
786-0 renal = system: 786-0 renal
COLO 205 colon = system: COLO 205 colon
DU-145 prostate = system: DU-145 prostate
K-562 leukemia = system: K-562 leukemia
MALME-3M melanoma = system: MALME-3M melanoma
MDA-MB-231 breast = system: MDA-MB-231 breast
RXF 393 renal = system: RXF 393 renal
SF-268 CNS = system: SF-268 CNS
SF-295 CNS = system: SF-295 CNS
SF-539 CNS = system: SF-539 CNS
UACC-257 melanoma = system: UACC-257 melanoma
M14 melanoma = system: M14 melanoma

Measured: growth

Cn1cc(-c2csc(-c3cn(CCNC(=O)OC(C)(C)C)c4ccc(F)cc34)n2)c2cccnc21
inactive: NCI-H23 lung 57% | NCI-H226 lung 50.8% | NCI-H322M lung 83.9% | HOP-62 NSCLC 65.7% | NCI-H460 lung 85.9% | HOP-92 NSCLC 49.2% | NCI-H522 lung 44.3% | A549/ATCC NSCLC 63.1% | 786-0 renal 88.1% | COLO 205 colon 67.5% | DU-145 prostate 94.2% | K-562 leukemia 56.4% | MALME-3M melanoma 83.2% | MDA-MB-231 breast 78.4% | RXF 393 renal 105% | SF-268 CNS 81.4% | SF-295 CNS 86.2% | SF-539 CNS 81.7% | UACC-257 melanoma 94.2% | M14 melanoma 52.3%

CCN1CCN(C(=O)[C@]23CC[C@@H](C)[C@H](C)[C@H]2C2=CC[C@@H]4[C@@]5(C)C/C(=C/c6cccc(OC)c6OC)C(=O)C(C)(C)[C@@H]5CC[C@@]4(C)[C@]2(C)CC3)CC1
inactive: NCI-H23 lung 42.9% | NCI-H226 lung 46.2% | NCI-H322M lung 83.7% | HOP-62 NSCLC 57.7% | NCI-H460 lung 20.1% | HOP-92 NSCLC 46.9% | NCI-H522 lung 52.9% | A549/ATCC NSCLC 36.1% | 786-0 renal 49.7% | COLO 205 colon 32.2% | DU-145 prostate 57.3% | K-562 leukemia 16.3% | MALME-3M melanoma 35.2% | MDA-MB-231 breast 36.5% | RXF 393 renal 30.2% | SF-268 CNS 45.5% | SF-295 CNS 50.7% | SF-539 CNS 58.5% | UACC-257 melanoma 46.4% | M14 melanoma 29.5%

N=C(N)c1ccc(S(N)(=O)=O)cc1
inactive: NCI-H23 lung 93.6% | NCI-H226 lung 101% | NCI-H322M lung 96.2% | HOP-62 NSCLC 87.1% | NCI-H460 lung 113% | HOP-92 NSCLC 93.6% | NCI-H522 lung 91.8% | A549/ATCC NSCLC 91.9% | 786-0 renal 90.8% | COLO 205 colon 122% | DU-145 prostate 104% | K-562 leukemia 106% | MALME-3M melanoma 87.6% | MDA-MB-231 breast 110% | RXF 393 renal 66.7% | SF-268 CNS 96.1% | SF-295 CNS 98.8% | SF-539 CNS 129% | UACC-257 melanoma 93% | M14 melanoma 94.7%

O=C1c2ccccc2NC(c2cn(-c3ccccc3)nc2-c2cccnc2)N1Cc1ccccc1 (stereo not given)
inactive: NCI-H23 lung 92.3% | NCI-H226 lung 109% | NCI-H322M lung 93% | HOP-62 NSCLC 111% | NCI-H460 lung 108% | HOP-92 NSCLC 93.4% | NCI-H522 lung 78.4% | A549/ATCC NSCLC 102% | 786-0 renal 89.9% | COLO 205 colon 121% | DU-145 prostate 101% | K-562 leukemia 96.8% | MALME-3M melanoma 119% | MDA-MB-231 breast 94.3% | RXF 393 renal 97.6% | SF-268 CNS 84.8% | SF-295 CNS 92% | SF-539 CNS 95.6% | UACC-257 melanoma 123% | M14 melanoma 106%

Nc1c2c(nc3ccc(Cl)cc13)CC(c1ccc(O)cc1)CC2=O (stereo not given)
inactive: NCI-H23 lung 61.2% | NCI-H226 lung 90.5% | NCI-H322M lung 56.2% | HOP-62 NSCLC 56.4% | NCI-H460 lung 23.2% | HOP-92 NSCLC 88.4% | NCI-H522 lung 43.6% | A549/ATCC NSCLC 59.5% | 786-0 renal 57.5% | COLO 205 colon 123% | DU-145 prostate 72.9% | K-562 leukemia 18.5% | MALME-3M melanoma 52.6% | MDA-MB-231 breast 68.5% | RXF 393 renal 74.2% | SF-268 CNS 65.3% | SF-295 CNS 36.2% | SF-539 CNS 50.8% | UACC-257 melanoma 78.2% | M14 melanoma 21.8%

COc1cc2c(cc1-c1c(C)noc1C)ncc1nc(C3CCC(F)(F)CC3)n([C@@H](C)COC(F)F)c12
inactive: NCI-H23 lung 60.2% | NCI-H226 lung 55% | NCI-H322M lung 40.6% | HOP-62 NSCLC 31.7% | NCI-H460 lung 55.3% | HOP-92 NSCLC 35.1% | NCI-H522 lung 31.5% | A549/ATCC NSCLC 37.5% | 786-0 renal 43.5% | COLO 205 colon 23.5% | DU-145 prostate 66.9% | K-562 leukemia 25% | MALME-3M melanoma 76.1% | MDA-MB-231 breast 41.6% | RXF 393 renal 54.7% | SF-268 CNS 67.8% | SF-295 CNS 47.7% | SF-539 CNS 30.8% | UACC-257 melanoma 35.9% | M14 melanoma 41.4%

CC(c1ccccc1)N1C(=O)C(C2SC(=S)N(C(C)c3ccccc3)C2=O)SC1=S (stereo not given)
inactive: NCI-H23 lung 96.1% | NCI-H226 lung 99.9% | NCI-H322M lung 93.1% | HOP-62 NSCLC 97.5% | NCI-H460 lung 82.5% | HOP-92 NSCLC 83.7% | NCI-H522 lung 77.5% | A549/ATCC NSCLC 82.3% | 786-0 renal 96.2% | COLO 205 colon 85.7% | DU-145 prostate 95.1% | K-562 leukemia 57.9% | MALME-3M melanoma 69.9% | MDA-MB-231 breast 73.4% | RXF 393 renal 85.6% | SF-268 CNS 92.2% | SF-295 CNS 98.6% | SF-539 CNS 50.6% | UACC-257 melanoma 81.7% | M14 melanoma 69.8%

Reference: PubChem BioAssay (NCI)
